Experimental data published in PubChem BioAssay AID2284114 (EPA ToxCast).
Active and inactive are the calls of the source. How the source made its calls: active means hit-call score of the fitted dose curve at least 0.9, where 1 is the maximum; inactive means score below 0.9.

What follows are compounds tested against human MSK1 (RPS6KA5) AGC Kinase, RPS6KA5 (gene 9252) (UniProt O75582) (assay: ERF_FR_ENZ_hMSK1: Eurofins (ERF) Enzymatic Radiometric [Km ATP] KinaseProfiler LeadHunter Assay for human MSK1 (RPS6KA5) AGC Kinase).
Sequence of human MSK1 (RPS6KA5) AGC Kinase, RPS6KA5 (gene 9252) (O75582 whole entry, looked up): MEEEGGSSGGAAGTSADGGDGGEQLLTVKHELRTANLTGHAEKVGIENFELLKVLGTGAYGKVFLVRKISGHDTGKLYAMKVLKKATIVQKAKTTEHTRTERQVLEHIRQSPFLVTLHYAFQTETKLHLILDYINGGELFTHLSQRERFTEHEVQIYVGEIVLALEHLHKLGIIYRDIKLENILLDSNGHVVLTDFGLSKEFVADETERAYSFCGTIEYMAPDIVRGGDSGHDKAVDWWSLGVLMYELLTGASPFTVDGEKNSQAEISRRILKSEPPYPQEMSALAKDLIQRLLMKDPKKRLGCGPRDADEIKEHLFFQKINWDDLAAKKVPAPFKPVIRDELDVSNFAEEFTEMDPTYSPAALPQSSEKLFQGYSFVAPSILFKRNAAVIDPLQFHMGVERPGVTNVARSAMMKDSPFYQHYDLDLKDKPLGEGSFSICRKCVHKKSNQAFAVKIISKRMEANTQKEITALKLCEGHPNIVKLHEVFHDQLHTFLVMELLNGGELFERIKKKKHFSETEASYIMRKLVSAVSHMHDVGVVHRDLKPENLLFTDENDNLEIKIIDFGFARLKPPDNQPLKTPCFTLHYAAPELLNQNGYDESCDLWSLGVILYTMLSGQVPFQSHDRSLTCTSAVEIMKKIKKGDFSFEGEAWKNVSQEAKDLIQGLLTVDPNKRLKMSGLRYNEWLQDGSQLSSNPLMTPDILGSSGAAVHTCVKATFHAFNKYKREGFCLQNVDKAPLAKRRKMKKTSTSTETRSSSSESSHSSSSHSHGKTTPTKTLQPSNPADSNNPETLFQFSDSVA
Method: ERF_FR_ENZ_hMSK1 is a biochemical, single-readout assay that uses extracted gene-proteins in a cell-free assay. Measurements were taken 0.16 hour after chemical dosing in a 96-well plate. See MSK1 Human AGC Kinase Enzymatic Radiometric Assay [Km ATP], Cerep.ERF_FR_ENZ_hMSK1 is an assay component calculated from the ERF_FR_ENZ_hMSK1 assay. It is designed to measure enzyme activity using a type of enzyme reporter as detected by scintillation counting with radiometry technology.Data from the assay component ERF_FR_ENZ_hMSK1 was analyzed at the assay endpoint, ERF_FR_ENZ_hMSK1, in the positive analysis fitting direction relative to DMSO as the negative control and baseline of activity. Using a type of enzyme reporter, loss-of-signal activity can be used to understand changes in enzymatic activity as they relate to gene MSK1. To generalize the intended target to other relatable targets, this assay endpoint is annotated to the kinase intended target family, where the subfamily is serine/threonine kinase.
MSK1 (h) is incubated with 8 mM MOPS pH 7.0, 0.2 mM EDTA, 30 uM […], 10 mM MgAcetate and [g- 33P]-ATP (specific activity and concentration as required). The reaction is initiated by the addition of the Mg/ATP mix. After incubation for 40 minutes at room temperature, the reaction is stopped by the addition of phosphoric acid to a concentration of 0.5%. […]
For `COc1cc(CCC(=O)CC(=O)CCc2ccc(O)c(OC)c2)ccc1O`, the AC50 was 2.12 µM (active). In the case of `O=C(/C=C/c1ccc(O)cc1)CC(=O)/C=C/c1ccc(O)cc1`, the AC50 is reported as 5 µM (active).
